Test [1] is described as follows: anti-His antibody binders, primary screen, artefact control for SMM control protein annotation, biochemical, small-molecule microarray, 635 nm fluorescence (AID 1128).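 Further: score merges feature fluorescence with signal-to-noise for each printed compound spot.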 The conditions noted are these: anti-His Alexa647 antibody binding, higher = more signal.
In test [2] the test system is Human papillomavirus type 1a E7 protein (residues 1-88). The test is described as follows: HPV1a E7 small-molecule binders, primary screen, biochemical, small-molecule microarray, residues 1-88, 635 nm (AID 1129). The conditions noted are these: small-molecule microarray binding, fluorescence 635 nm; higher = more signal.
Test [3] deals with Focal adhesion kinase 1 (Homo sapiens) (UniProt Q05397). The test is described as follows: small-molecule microarray binders of FAK, primary screen, biochemical, 635/667 nm fluorescence, BSA, DTT (AID 1130).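 Further: composite of spot emission at 667 nm and signal to noise over triplicate slides.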 The following applies: PTK2 binding, 635 nm fluorescence, higher = more signal.
Sequence of Focal adhesion kinase 1 (Homo sapiens) (Q05397 whole entry, looked up): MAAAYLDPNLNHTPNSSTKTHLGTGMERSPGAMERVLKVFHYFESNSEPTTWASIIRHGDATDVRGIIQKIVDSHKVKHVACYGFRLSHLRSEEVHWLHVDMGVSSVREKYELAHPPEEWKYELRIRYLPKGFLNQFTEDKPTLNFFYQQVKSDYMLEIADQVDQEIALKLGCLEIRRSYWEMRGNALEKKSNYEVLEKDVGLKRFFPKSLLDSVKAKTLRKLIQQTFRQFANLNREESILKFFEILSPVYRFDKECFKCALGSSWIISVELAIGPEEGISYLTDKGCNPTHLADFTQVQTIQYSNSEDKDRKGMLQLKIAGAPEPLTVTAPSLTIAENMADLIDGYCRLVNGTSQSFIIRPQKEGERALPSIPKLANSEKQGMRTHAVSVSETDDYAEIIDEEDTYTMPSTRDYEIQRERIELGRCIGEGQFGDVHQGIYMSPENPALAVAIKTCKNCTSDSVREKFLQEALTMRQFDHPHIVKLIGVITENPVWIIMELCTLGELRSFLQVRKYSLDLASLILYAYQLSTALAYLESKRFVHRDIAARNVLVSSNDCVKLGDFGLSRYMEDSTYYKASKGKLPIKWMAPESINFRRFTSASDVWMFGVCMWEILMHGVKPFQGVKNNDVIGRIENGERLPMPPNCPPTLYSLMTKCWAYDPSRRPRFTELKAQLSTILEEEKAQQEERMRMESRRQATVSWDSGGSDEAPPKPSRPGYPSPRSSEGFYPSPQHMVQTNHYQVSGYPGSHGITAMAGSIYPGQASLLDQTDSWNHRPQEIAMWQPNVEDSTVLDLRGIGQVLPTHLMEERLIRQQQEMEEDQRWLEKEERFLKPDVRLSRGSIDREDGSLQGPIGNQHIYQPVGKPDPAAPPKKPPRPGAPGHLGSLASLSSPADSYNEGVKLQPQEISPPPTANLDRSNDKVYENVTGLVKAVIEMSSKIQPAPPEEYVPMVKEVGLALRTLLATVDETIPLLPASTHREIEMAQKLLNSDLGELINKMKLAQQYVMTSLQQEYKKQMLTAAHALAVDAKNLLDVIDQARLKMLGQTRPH
Test [4] deals with Fibrinogen (Alexa647-labelled). As to the kind of experiment: fibrinogen binders on compound microarrays, profiling panel, artefact control for SMM control-protein annotation, biochemical, small-molecule microarray, 635/667 nm fluorescence (AID 1131).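 Further: z-score merges 667 nm fluorescence with per-spot signal-to-noise over triplicate slides.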 The following applies: fibrinogen-A647 binding fluorescence, higher = more signal.
Test [5] concerns the target Follistatin (Homo sapiens) (UniProt P19883). The test is described as follows: follistatin binders on small-molecule microarrays, primary screen, biochemical, small-molecule microarray, 635/667 nm fluorescence (AID 1132). The following applies: FST binding, 635 nm fluorescence, higher = more signal.
The target in test [6] is Fibroblast growth factor 2 (Homo sapiens) (UniProt P09038). As to the kind of experiment: FGF2 binders on small-molecule microarrays, primary screen, biochemical, small-molecule microarray, 635/667 nm fluorescence (AID 1133). The following applies: small-molecule microarray binding, FGF2, fluorescence 635/667; higher = more signal.
Sequence of Fibroblast growth factor 2 (Homo sapiens) (P09038 whole entry, looked up): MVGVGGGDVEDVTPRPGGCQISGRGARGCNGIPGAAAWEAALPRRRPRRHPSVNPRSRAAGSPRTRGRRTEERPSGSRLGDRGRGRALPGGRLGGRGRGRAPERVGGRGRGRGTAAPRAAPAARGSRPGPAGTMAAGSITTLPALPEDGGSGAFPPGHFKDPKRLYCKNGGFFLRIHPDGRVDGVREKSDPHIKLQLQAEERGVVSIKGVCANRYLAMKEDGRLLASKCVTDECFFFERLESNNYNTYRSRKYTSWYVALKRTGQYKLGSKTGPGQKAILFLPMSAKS
The nature of test [7]: mitochondrial membrane potential change in A549 cells, profiling panel, cell-based, JC-1 fluorescence, basal, 24 h, 100 nL (AID 1138).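 Further: A549 lung adenocarcinoma cells under basal conditions with no added stimulus; test concentration not given here.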 The following applies: higher = more signal.
A further test deals with Lefty1. The test is described as follows: Lefty1 binders on small-molecule microarrays, primary screen, biochemical, small-molecule microarray, 635/667 nm fluorescence (AID 1139). The following applies: small-molecule microarray binding, fluorescence 635/667; higher = more signal.
Test [8] relates to wheat germ agglutinin (Triticum aestivum), Alexa647-labelled. As to the kind of experiment: wheat germ agglutinin binders on compound microarrays, profiling panel, artefact control for SMM control-protein annotation, biochemical, small-molecule microarray, 635/667 nm fluorescence (AID 1140).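 Further: score merges 667 nm feature emission with signal to noise over triplicate slides.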 The conditions noted are these: WGA-A647 binding, 635 nm fluorescence, higher = more signal.

In test [9] the target is Luciferin 4-monooxygenase (Photinus pyralis) (UniProt P08659). As to the kind of experiment: firefly luciferase enzyme inhibitors, primary screen, biochemical, luminescence, purified enzyme, 2006 set (AID 1141).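 Further: cell-free assay with purified firefly luciferase at 100 ng per well in PBS; test concentration not given here.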 The following applies: SteadyGlo luminescence, 30 min, higher = more signal, called active from +8 up or from −8 down.
Sequence of Luciferin 4-monooxygenase (Photinus pyralis) (P08659 whole entry, looked up): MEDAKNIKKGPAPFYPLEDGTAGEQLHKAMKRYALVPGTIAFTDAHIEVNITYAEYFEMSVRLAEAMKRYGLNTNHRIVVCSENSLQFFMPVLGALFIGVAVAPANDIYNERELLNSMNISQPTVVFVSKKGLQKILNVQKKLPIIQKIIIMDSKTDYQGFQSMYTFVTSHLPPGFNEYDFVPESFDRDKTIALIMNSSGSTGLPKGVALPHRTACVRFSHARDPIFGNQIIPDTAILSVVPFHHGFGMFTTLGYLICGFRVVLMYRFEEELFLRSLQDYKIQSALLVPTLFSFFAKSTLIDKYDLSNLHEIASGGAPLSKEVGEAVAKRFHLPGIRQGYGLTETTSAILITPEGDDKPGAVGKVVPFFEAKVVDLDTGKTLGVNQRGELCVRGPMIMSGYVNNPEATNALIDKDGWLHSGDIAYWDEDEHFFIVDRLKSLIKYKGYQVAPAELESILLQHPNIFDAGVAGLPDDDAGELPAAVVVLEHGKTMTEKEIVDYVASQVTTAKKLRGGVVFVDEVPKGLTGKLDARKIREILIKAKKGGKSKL
Test [10] relates to Wnt5a (protein binding on small-molecule microarray). The test is described as follows: Wnt5a binders on small-molecule microarray, primary screen, biophysical, 635/667 nm fluorescence (AID 1142).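 Further: fluorescence read at 667 nm with signal to noise per printed feature.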 The conditions noted are these: 635 nm fluorescence, higher = more signal.
The nature of test [11]: cell viability in Huh7 cells, primary screen, cytotoxicity control for HCV replication inhibitor project, CellTiter-Glo luminescence, basal, 48 h (AID 1143).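 Further: Huh7 hepatoma cells carrying a hepatitis C replication reporter with no stimulus; test concentration not given here.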 The following applies: Huh7 HCV replicon, higher = more signal, called active from +8 up or from −8 down. Background: In ATP-based viability assays light output follows the ATP content of the culture.
The nature of test [12]: P. aeruginosa biofilm formation inhibitors, primary screen, PAO1 strain, BacTiter-Glo luminescence, LB-PBS (AID 1144). The following applies: 12 h, higher = more signal.
The nature of test [13]: CREB reporter modulators without forskolin, primary screen, cell-based, PC12, CRE-LacZ reporter, unstimulated (AID 1145). The following applies: no forskolin, luminescence, 4.5 h, higher = more signal, called active from +8 up or from −8 down.
Test [14] can be described thus: CREB reporter modulators under forskolin, primary screen, cell-based, PC12, CRE-LacZ reporter, forskolin-stimulated (AID 1146).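 Further: PC12 cells with 6xCRE LacZ reporter stimulated by forskolin 10 µM; beta-galactosidase reporter signal reflecting CREB driven transcription.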 The conditions noted are these: luminescence, 4.5 h, higher = more signal, called active from +8 up or from −8 down.
Test [15] has as its target Streptavidin (Streptomyces avidinii) (UniProt P22629). The test is described as follows: streptavidin binders on small-molecule microarray, primary screen, artefact control for SMM compound annotation, biophysical, 635/667 nm fluorescence (AID 1147).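 Further: signal reflects streptavidin binding to arrayed compounds as a control protein.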 The conditions noted are these: streptavidin binding, higher = more signal.
Test [16] in a line: small-molecule binders of probe aInhba, primary screen, biochemical, small-molecule microarray, 635/667 nm fluorescence (AID 1148).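 Further: score merges 667nm spot fluorescence with signal-to-noise for antibody binding to printed compounds.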 The conditions noted are these: higher = more signal.
Test [17] deals with Torsin-1A (Homo sapiens) (UniProt O14656). The test is described as follows: torsin A binders from cell lysate, primary screen, small-molecule microarray, wild-type, 635/667 nm (AID 1149). The following applies: COS7 hTOR1A-WT lysate, 635 nm fluorescence, higher = more signal.
Sequence of Torsin-1A (Homo sapiens) (O14656 whole entry, looked up): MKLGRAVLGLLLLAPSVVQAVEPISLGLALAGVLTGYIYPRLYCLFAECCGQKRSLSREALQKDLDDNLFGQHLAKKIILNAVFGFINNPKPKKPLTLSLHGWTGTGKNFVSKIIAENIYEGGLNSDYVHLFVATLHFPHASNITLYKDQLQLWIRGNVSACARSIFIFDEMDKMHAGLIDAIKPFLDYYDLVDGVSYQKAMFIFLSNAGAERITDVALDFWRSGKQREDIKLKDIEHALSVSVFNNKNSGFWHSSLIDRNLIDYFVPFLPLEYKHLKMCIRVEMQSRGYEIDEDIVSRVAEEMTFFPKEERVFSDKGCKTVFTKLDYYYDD
For test [18] the target is unchanged. As to the kind of experiment: small-molecule binders of mutant TOR1A in lysate, primary screen, cell lysate, small-molecule microarray, COS7 lysate, 635/667 nm fluorescence (AID 1150).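 Further: score pools 667 nm emission and signal to noise measuring lysate protein binding.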 The conditions noted are these: COS7 hTOR1A mutant lysate, 635 nm fluorescence, higher = more signal.
Test [19] relates to Sonic hedgehog protein (Shh). The test is described as follows: small-molecule binders of Shh protein, primary screen, biochemical, small-molecule microarray, 635/667 nm fluorescence (AID 1151).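 Further: Shh protein binding to compounds spotted on small-molecule microarray slides; score combines spot fluorescence intensity with signal-to-noise across triplicate slides.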 The conditions noted are these: small-molecule microarray binding, 635 nm fluorescence; higher = more signal.

SMILES strings stand for the structures. Activity calls are given as the source filed them. Unless noted, how the calls were made is not given here.

Sequence of Streptavidin (Streptomyces avidinii) (P22629 whole entry, looked up): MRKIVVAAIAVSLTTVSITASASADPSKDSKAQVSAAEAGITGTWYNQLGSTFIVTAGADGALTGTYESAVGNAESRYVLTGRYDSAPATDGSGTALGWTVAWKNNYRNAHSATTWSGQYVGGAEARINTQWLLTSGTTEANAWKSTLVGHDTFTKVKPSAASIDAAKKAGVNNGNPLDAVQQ
Sequence of Follistatin (Homo sapiens) (P19883 whole entry, looked up): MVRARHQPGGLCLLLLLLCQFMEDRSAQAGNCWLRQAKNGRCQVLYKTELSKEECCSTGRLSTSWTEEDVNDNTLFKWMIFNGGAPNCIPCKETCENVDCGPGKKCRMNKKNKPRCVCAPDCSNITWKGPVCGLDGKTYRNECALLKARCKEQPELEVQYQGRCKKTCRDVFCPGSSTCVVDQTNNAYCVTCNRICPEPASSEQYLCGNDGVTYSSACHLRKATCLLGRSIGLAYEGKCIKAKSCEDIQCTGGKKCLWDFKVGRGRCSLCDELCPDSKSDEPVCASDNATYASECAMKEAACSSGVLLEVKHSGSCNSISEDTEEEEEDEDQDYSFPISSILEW

With `Cc1ccc(F)cc1S(=O)(=O)N[C@@H]1CCN(Cc2ccc(C(F)(F)F)cc2)C1`, the composite z-score in [1] was -0.175; in [2] it was -0.704; in test [3], -0.0343; in test [4] it was -0.292; in [5] it was 0.277; in test [6] it was -0.456. Besides, the composite z-score with Lefty1 is 0.22; in test [8], -0.655; in [10], -0.192; in test [15] it was -0.381; in test [16], -0.208; with Torsin-1A (Homo sapiens) [17] it was -0.181. In addition, the composite z-score was 0.319 in the test with Torsin-1A (Homo sapiens) [18] and 0.451 in [19]. Moreover, the z-score is 0.197 in [7]; -0.0404 (inactive) in [9]; -4.39 (inactive) in [11]; 1.2 (inactive) in [12]; 3.48 (inactive) in [13]; 0.777 (inactive) in [14].
With `Cc1cccc(/C=C/C=O)c1`, the composite z-score in test [1] was -0.109; in test [2] it was -0.115; in test [3], 0.0048; in [4], 0.458; in test [5], 0.198; in test [6], -0.163. In addition, the composite z-score in the test with Lefty1 was -0.119; in test [8], 0.718; in test [10], -0.0267; in [15], 1.04; in test [16] it was -0.0963; with Torsin-1A (Homo sapiens) [17], -0.782. Further, the composite z-score with Torsin-1A (Homo sapiens) [18] is -0.295; in test [19] it was 0.0638. In addition, the z-score in test [7] is 0.538; in test [9], -0.953 (inactive); in test [11] it was 0.585 (inactive); in test [12] it was 0.16 (inactive); in test [13], 0.0924 (inactive); in test [14] it was -0.0647 (inactive).
As for `O=C1O[C@@H](c2ccccc2)[C@@H](c2ccccc2)N2[C@@H](c3ccc(O)cc3)[C@]3(C(=O)Nc4ccc(C#CCCO)cc43)[C@@H](C(=O)N3CCCCCCC3)[C@H]12`, the composite z-score in test [1] stood at 2.27; in [2], 1.24; in [3] it was 0.724; in test [4], 0.952; in test [5], 1.42; in test [6], 0.94. Moreover, the composite z-score with Lefty1 is 1.26; in [8] it was 1.21; in test [10] it was 0.409; in test [15], 1.55; in test [16], 1.46; with Torsin-1A (Homo sapiens) [17], 1.37. Moreover, the composite z-score came to 1 in the test with Torsin-1A (Homo sapiens) [18] and 0.887 in [19]. Besides, the z-score is -0.158 in test [7]; 0.0848 (inactive) in [9]; -0.915 (inactive) in [11]; -0.547 (inactive) in test [12]; -0.114 (inactive) in test [13]; -0.394 (inactive) in [14].
Take `O=C1O[C@H](c2ccccc2)[C@H](c2ccccc2)N2[C@H]1[C@@H](C(=O)N1CCCCCCC1)[C@]1(C(=O)Nc3ccc(C#CC4=CCCCC4)cc31)[C@H]2c1ccc(O)cc1`: the composite z-score in test [1] was 3.04; in test [2], 1.36; in [3], 5.6; in [4], 0.535; in [5] it was 1.56; in [6] it was 1.22. For the same compound, the composite z-score is 1.82 with Lefty1; 1.81 in test [8]; 2.45 in test [10]; 4.23 in [15]; 1.98 in [16]; 3.97 in the test with Torsin-1A (Homo sapiens) [17]. Further, the composite z-score is 3.82 with Torsin-1A (Homo sapiens) [18] and 2.29 in test [19]. Also, the z-score in test [7] was -0.233; in test [9] it was 0.289 (inactive); in [11], -5.14 (inactive); in [12] it was -1.54 (inactive); in [13] it was -1.43 (inactive); in test [14], -0.464 (inactive).
As to `O=C1C[C@@](C(=O)O)(c2ccc([N+](=O)[O-])cc2)[C@@H](c2ccc(CO)cc2I)N1CC12CC3CC(CC(C3)C1)C2`, the composite z-score was 0.829 in [1]; 1.11 in test [2]; 0.365 in test [3]; 0.607 in test [4]; 0.348 in test [5]; -0.35 in test [6]. The composite z-score was 0.665 with Lefty1; 1.03 in test [8]; 0.0743 in test [10]; 0.975 in test [15]; -0.12 in test [16]; 0.663 with Torsin-1A (Homo sapiens) [17]. Moreover, the composite z-score came to 0.381 in the test with Torsin-1A (Homo sapiens) [18] and 0.617 in [19]. The z-score was -1.1 in [7]; -0.869 (inactive) in [9]; -5.39 (inactive) in [11]; -0.142 (inactive) in test [12]; 0.468 (inactive) in test [13]; 3.72 (inactive) in test [14].

For the origin of these results see PubChem BioAssay.
